Inconclusive results are not listed. A call without a number means that no potency is given here. Calls of active or inactive are those of the source. Calls come from the whole dose curve; as a rule, active = well fitted activation curve with a large enough effect; inconclusive = small, poorly fitted or top-dose-only effect; inactive = no such curve, though single readings can be large or run the other way.
Assay: qHTS Assay for Rab9 Promoter Activators: Initial hit validation from the primary screen
Conditions: Huh7 Rab9 promoter luciferase reporter, 24 h; series mostly up to 46.1 µM
Summary of the method: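 Luciferase signal, read 10 min after Amplite reagent, reports Rab9 promoter activation. Compounds in DMSO were applied for 24 h at 37C to Rab9-luciferase Huh7 cells, pre-incubated 2 h in reduced-serum medium with 10% FBS.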
In the case of `Cc1ccc2c(c1)sc1nc(=O)n(-c3ccccc3)c(=O)n12`, the Potency is reported as 499 nM (active). In the case of `COc1ccccc1CNC(=O)COc1ccc(C)cc1`, the Potency is reported as “inactive”. For `NC(=O)C1(NC(=O)[C@@H]2CC3(CC(c4cccc(NC(=O)[C@@H]5CCC(=O)N5)c4)=NO3)CN2C(=O)c2ccccc2)CC1` (some centres not stated), the Potency was “inactive”. In the case of `CCc1cc(C(=O)Nc2ccccc2)cs1`, the Potency is reported as 2810 nM (active). For `O=C(N/N=C/c1ccc(-c2ccc(Br)cc2)o1)c1ccc2c(c1)OCO2`, the Potency was “inactive”. In the case of `Cc1noc(/C=C/N(C)C)c1S(=O)(=O)N1CCCC(C(=O)N2CCCCC2)C1` (configuration not stated), the Potency is reported as “inactive”. For `Cc1nnc2n(c1=O)N=C(c1ccc(Cl)cc1)CS2`, the Potency was 888 nM (active). For `C=CCc1ccc(OCCOCCNCCOC)c(OC)c1`, the Potency was “inactive”. For `CC1(C)CC(=O)c2c(O)c(-c3ccccc3)c(=O)n(-c3ccccc3)c2C1`, the Potency was “inactive”. For `O=C(/C=C/c1ccco1)NCC1OCCc2ccccc21` (configuration not stated), the Potency was “inactive”. For `OCCC1CN(Cc2nc3ccccc3s2)CCN1C1CCCC1` (configuration not stated), the Potency was “inactive”. For `CC1CC(C)CN(CC(=O)N2CCOCC2)C1` (configuration not stated), the Potency was “inactive”. For `CCOc1ccc(CNC(=O)C2CCCN(S(C)(=O)=O)C2)cc1OC` (configuration not stated), the Potency was “inactive”. In the case of `CC(Sc1nnc(C(F)(F)F)n1C)C(=O)Nc1ccc(S(N)(=O)=O)cc1` (configuration not stated), the Potency is reported as “inactive”. With `O=C(NCCc1c[nH]c2ccccc12)C(=O)NCC(c1ccco1)N1CCN(c2ccccc2F)CC1` (configuration not stated) the Potency was “inactive”. For `O=C(c1cccc(Oc2ccc([N+](=O)[O-])cc2)c1)N1CCOCC1`, the Potency was “inactive”. With `Cc1nc(-c2ccccn2)sc1C(=O)Nc1ccc(F)cc1F` the Potency was 9960 nM (active).

Source: PubChem BioAssay AID493200 (National Center for Advancing Translational Sciences (NCATS), 2011)
Potency is the fitted concentration of half-maximal effect.
